The whole screen tested about 48,000 compounds, of which about 13,000 (27%) showed an effect of 50% or more. The list shows a part of the results.
System: Wolbachia pipientis
Experiment: Anti-Wolbachia Cell-Based Screen
Format: functional
Parameters: scale not given: in the data most compounds retested in dose-response had high values
Details: 5 µM

Row | Compound | Percent Effect [%]
1 | Cc1cc(C(=O)N(C)CCCn2cccn2)nc(N)n1 | 99.09
2 | CN(C)C(=O)COC1COC2(CCN(CC3CCOCC3)CC2)C1.O=C(O)C(F)(F)F (stereo not given) | 121.3
3 | CSCC(=O)N1CCC2(CC1)c1ccccc1CC2O (stereo not given) | -1.136
4 | Cc1noc(C)c1-c1cccc(CC2CCN(C(=O)CCC(=O)O)C2)n1 (stereo not given) | 2.064
5 | O=C(c1cocn1)N1CCC2(CC1)CC(OCC1CC1)CO2 (stereo not given) | 7.124
6 | Cc1cccc(CN2C(=O)CC[C@@H]3[C@H]2CCN3C(=O)c2ccsc2)n1.O=C(O)C(F)(F)F | -10.27
7 | COc1ccc2c(ccn2CCC(=O)Nc2n[nH]c(C(C)C)n2)c1 | 80.39
8 | Cc1ccc(N2C[C@H]3OCC[C@H]3[C@H](C(=O)NCC3CC3)C2)nn1.O=C(O)C(F)(F)F | 0.1783
9 | CCC[C@H]1CN(C2CCOCC2)C[C@@H]1NC(=O)CCCn1ccnc1 | -3.438
10 | CCOC1COC2(CCN(c3ccccn3)CC2)C1.O=C(O)C(F)(F)F (stereo not given) | 106.9
11 | CN1C(=O)CC[C@@H]2N(C(=O)CCc3cccnc3)CCCC[C@@]21C | 73.04
12 | CCOC(=O)CSc1ccc(-c2nc(CC)no2)cn1 | -9.081
13 | CNC(=O)CN1CCOCC2(CCCN(Cc3ccc(F)cc3)C2)C1.O=C(O)C(F)(F)F.O=C(O)C(F)(F)F (stereo not given) | 113
14 | Cc1nc2c(cc1C(=O)O)CCN(CC1CC1)CC2.O=C(O)C(F)(F)F.O=C(O)C(F)(F)F | -6.324
15 | Cc1cc(CN2CCN(CC(O)C(C)(C)C)CC2)no1 (stereo not given) | -2.656
16 | CCCn1nc(C)c(-c2cncn2CCN(C)C2CCCC2)c1C.Cl | 99.02
17 | COCCCNC(=O)c1cc(-c2cnc(N(C)C)nc2)cn1CC1CC1.O=C(O)C(F)(F)F | 117.6
18 | CCN1CCN(S(=O)(=O)c2cc(C)c(Cl)cc2Cl)CC1 | 18.7
19 | O=C(NCC1COC2(CCOCC2)O1)c1csc(-c2cccc(Cl)c2)n1 (stereo not given) | 108.1
20 | CC(=O)NCCNC(=O)NCC1Cc2ccccc2O1 (stereo not given) | 101.6
21 | COc1cc2c(cc1OC)C(=O)C(Sc1nncn1C)C2 (stereo not given) | 119.4
22 | CCc1ccc(NC(=O)N2Cc3c(CN(C)C)nn(C)c3C2)cc1.O=C(O)C(F)(F)F | -20.31
23 | COc1cc(OC)cc(-c2cc(CN)nc3ccnn23)c1.Cl | 104.2
24 | COc1cc(C2(C(=O)N3CCCC(n4cncn4)C3)CC2)ccc1C (stereo not given) | 127.9

Row | Compound | Percent Effect [%]
25 | COc1cccc(CC(=O)N2CCC(O)(C(F)(F)F)C2)c1 (stereo not given) | -3.145
26 | CCS(=O)(=O)NCCNC(C)(C)c1nc(C)cs1 | -9.016
27 | COc1ncc(C2(O)CCN(Cc3c(F)cccc3F)CC2)c(OC)n1.Cl | 1.004
28 | CN(C)C(=O)CN1C[C@@H]2CC[C@H](C1)N(Cc1ccccc1OCCO)C2 | -40.78
29 | Cn1ccnc1CN(CCCO)CC(F)(F)F | -6.784
30 | CCC[C@H]1CN(c2nc(CO)cs2)C[C@@H]1NC(=O)C1CCC1 | 94.3
31 | O=c1cc(-c2cccnc2)nc(-c2ccc(CN3CC[C@@H](O)C3)cc2)[nH]1 | 3.03
32 | Cc1nnc(CCNC2CCN(c3ncnc4c(C)csc34)CC2)s1 | -2.082
33 | Cn1cc(Cl)c(C(=O)N2CCC(N3CCc4ccccc4C3)CC2)n1 | 3.443
34 | Cc1nc2c(c(NCc3cc4ccccc4s3)n1)CCNCC2 | -2.145
35 | COCC(=O)N[C@H](C)c1onc(-c2ccc(F)cc2)c1C(=O)O | -10.17
36 | CCc1noc(CN(CC(=O)N2CCCCC2)c2ccc(C)cc2)n1 | 0.4396
37 | O=C(C1COc2ccccc2O1)N1Cc2cnn(CCO)c2C1 (stereo not given) | -44.4
38 | COCCN1CCC(CNC(=O)C2(S(C)(=O)=O)CCCC2)CC1 | -5.804
39 | CNC(=O)[C@H]1CCS(=O)(=O)[C@@H]2CN(Cc3ccc(OC)cc3)C[C@H]12 | 0.06663
40 | Cc1nc(N)nc(N2CCOc3ccc(CO)cc3C2)c1C | -10.79
41 | CO[C@@H]1CCC[C@@H](NC(=O)C(C)(C)c2cccc(F)c2)[C@H]1O | 116.6
42 | CO[C@H]1C[C@@H]2CN(C(=O)c3cccc4c3OCCO4)C[C@@H]2C1 | 78.24
43 | CC(=O)NC1CCCN(C(=O)Nc2nnc(C(C)C)s2)C1 (stereo not given) | -25.39
44 | O=C(Nc1ccc(F)cc1)N1C[C@H]2CC[C@@H]1CN(Cc1cccnc1)C2 | -11.36
45 | O=C(CSCc1ccncc1)NCC1CCN(C2CC2)C1 (stereo not given) | 13.02
46 | Cc1cc2c(cc1Cl)C=CC1(CCN(CC(=O)N3CCCC3)CC1)O2 | 122.5
47 | COc1ccccc1CC1CCN(C(=O)CCN2CCOC2=O)CC1 | -13.03
48 | CC(=O)N(Cc1ncc(C)o1)C1CCN(Cc2cc(C)on2)C1 (stereo not given) | 118.6

Row | Compound | Percent Effect [%]
49 | CCn1ncc2c1C(COCC1CC1)N(Cc1c(C)noc1C)CC2.O=C(O)C(F)(F)F.O=C(O)C(F)(F)F (stereo not given) | -2.948
50 | COCCN1Cc2ccccc2C2(CCN(C(=O)c3ccno3)CC2)C1 | 106.5
51 | CN1CCC(N2CCOC[C@H](OCC(=O)N(C)C)C2)CC1 | -7.154
52 | COc1ccc(-c2nnc([C@H]3CCN(CC4CC4)C3)o2)cc1 | 1.558
53 | COC(=O)CC(NC(=O)CCn1cccn1)c1ccc(C)cc1 (stereo not given) | -17.18
54 | COc1ccc(CNC(=O)CNc2cc3c(cc2Cl)OCCO3)cc1 | 11.87
55 | Cc1ccc(-c2cc(C(=O)N(C)Cc3noc4c3CCCC4)[nH]n2)o1 | 119
56 | Cc1ccc(-c2nc(CCNC(=O)CCN3CCOC3=O)co2)cc1 | 4.701
57 | Cc1cc(NC(=O)N2CCN(C)CC2C)n(C(C)(C)C)n1 (stereo not given) | -1.035
58 | CN(C)C(=O)COc1ccccc1CN1CCOC2(CCCC2)C1 | 35.78
59 | Cc1nc(N2Cc3cnn(Cc4ccc(F)cc4)c3C2)no1 | -13.57
60 | N#Cc1ccccc1N1CCN(C(=O)NCC(=O)N2CCCC2)CC1 | -1.371
61 | Nc1cc2c(nn1)CCN(C(=O)Cc1ccc3c(c1)CCCC3)C2 | -1.547
62 | COc1ccc(OCc2noc(CN(C)C3CCS(=O)(=O)C3)n2)cc1 (stereo not given) | -8.185
63 | Cc1nc(C)n(CC2CCCN(CCOc3cccc(F)c3)C2)n1 (stereo not given) | 75.5
64 | CN(C)CCOCc1nnc2n1CCN(Cc1ccco1)C2.O=C(O)C(F)(F)F.O=C(O)C(F)(F)F | -14.14
65 | OCCC1CN(c2ncnc3[nH]cnc23)CCN1Cc1cccs1 (stereo not given) | 9.965
66 | O=C(O)C(F)(F)F.O=C(c1ccncc1F)N1Cc2nc(COCC3CC3)oc2C1 | 11.83
67 | CCN(C)c1ncnc2c1CCN(C(=O)N1CCCC1)CC2.O=C(O)C(F)(F)F | -2.138
68 | CC(C)(C)c1nc(CN(CCC2CCCCC2)CC(N)=O)no1 | 228.2
69 | O=c1cc(Cn2cncn2)nc2n1CCCN(CC1CCOCC1)C2 | -15.84
70 | CC(C)Cc1nc(CCn2ccc(=O)[nH]c2=O)n(-c2ccccn2)n1 | 0.8317
71 | CCCNC(=O)CCNC(=O)N1CCc2c(F)ccc(F)c2C1 | -1.074
72 | Fc1ccc(NCc2ccncc2)c(OC(F)F)c1 | -6.491

Row | Compound | Percent Effect [%]
73 | CCCn1ccc2cc(NC(=O)CC3CCCO3)ccc21 (stereo not given) | 3.072
74 | Cc1nc(C2CCCCC2)sc1C(=O)O | -7.894
75 | CCCN(CC1CC1)C(=O)Cn1ccccc1=O | -7.373
76 | CCCC(C)(C)NC(=O)c1cnc(C)s1 | -0.6309
77 | CC(=O)N1CCO[C@@H]2CN(S(=O)(=O)C3CC3)C[C@@H]2C1 | 90.6
78 | O=C(CCCc1cn[nH]c1)N1C[C@H](CO)C[C@H](CN2CCCC2)C1 | 5.812
79 | CC(NCc1c(C(C)C)nn(C)c1N1CCOCC1)C(N)=O (stereo not given) | 1.644
80 | CSCc1nc(CNC(=O)c2cnn(C(C)C)c2)cs1 | -8.764
81 | CCO[C@H]1CC[C@H]2[C@@H]1OCCN2C(=O)COc1ccccc1 | 94.92
82 | Cc1ccccc1CN(CC(=O)O)C(=O)COCC1CC1 | -13.15
83 | COCC(=O)N1CC2(CCN(c3ccccc3)C2)C1 | 10.91
84 | Cc1ncc(C(=O)N2C[C@H]3CC[C@@H]2CN(S(=O)(=O)N(C)C)C3)c(C)n1 | 4.102
85 | COc1ccc(OC)c(C(=O)Nc2cccnc2-n2cncn2)c1 | 13.43
86 | CC(=O)N1CC(=O)N(c2ccccc2)CC12CCN(Cc1cccs1)C2.O=C(O)C(F)(F)F (stereo not given) | 4.365
87 | COc1ccc(CNCc2cc(Br)c3c(c2)OCO3)cc1 | -3.854
88 | O=C(NC[C@@H]1C[C@@H]2CN(C(=O)CO)C[C@H]2O1)c1ccsc1 | 119.3
89 | Cn1nc(CNC(=O)CN2C(=O)CCC2=O)cc1C1CC1 | -2.201
90 | O=C1CC(c2ccccc2)c2snc(C(=O)O)c2N1 (stereo not given) | -4.128
91 | Cc1noc(C)c1CNC(=O)N1CCN(Cc2cscn2)CC1 | -4.059
92 | CC(C)Cc1ncc2c(n1)CN(c1cc(NC3CC3)nc(N)n1)C2 | 10.04
93 | CCCc1cc(=O)[nH]c2nnc(SCC(=O)OCC)n12 | 11
94 | Cn1ccnc1C1CCN(S(=O)(=O)c2ccc3[nH]c(=O)[nH]c3c2)CC1 | -2.986
95 | Cc1cccc(C(C(=O)NCc2nc(-c3cccnc3)no2)N(C)C)c1 (stereo not given) | -3.627

— ChEMBL document CHEMBL3988442, “University of Dundee, Small-Polar-MMV Screening Library” (2021)
